The results in this text go back to PubChem BioAssay (Tox21).

Experiment [1] can be described thus: qHTS assay to identify small molecule antagonists of the thyroid receptor (TR) signaling pathway - cell viability counter screen (AID 743064). Also: nearly all actives have a fitted effect of over 50% in size. Also: potency is read from the fitted curve at half-maximal effect. The essentials: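 In rat pituitary GH3.TRE-Luc reporter cells co-exposed to compound and 1 nM T3 for 23.5 h, cytotoxicity was assessed with CellTiter-Fluor in the same wells, read by fluorescence.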
On the technique in general: Quantitative high-throughput screening tests each substance at several concentrations.

A short description of experiment [2]: qHTS assay to identify small molecule antagonists of the thyroid receptor (TR) signaling pathway (AID 743065). Also: nearly all actives have a fitted effect of over 55% in size. Also: potency is read from the fitted curve at half-maximal effect. Summed up: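 GH3.TRE-Luc rat pituitary cells carrying two TR response elements driving luciferase were plated for 4 h, given compound plus 1 nM T3 (final), and incubated 23.5 h at 37 C. ONE-Glo luminescence measured reporter inhibition; CellTiter-Fluor fluorescence tracked cytotoxicity.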

Experiment [3] deals with thyroid hormone receptor (rat, GH3 cells). The experiment can be described thus: qHTS assay to identify small molecule agonists of the thyroid receptor (TR) signaling pathway (AID 743066; calls by dose curve).
Experiment [4] in a line: qHTS assay to identify small molecule antagonists of the estrogen receptor alpha (ER-alpha) signaling pathway using the BG1 cell line - cell viability counter screen (AID 743081).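 Also: compound given together with 17beta-estradiol as the ER stimulus; series mostly up to about 70 µM; nearly all actives have a fitted effect of over 45% in size.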
Experiment [5] deals with Aromatase (Homo sapiens) (UniProt P11511). The experiment can be described thus: qHTS assay to identify aromatase inhibitors (AID 743083). Also: nearly all actives have a fitted effect of over 55% in size. Also: potency is read from the fitted curve at half-maximal effect.
A short description of experiment [6]: qHTS assay to identify aromatase inhibitors - cell viability counter screen (AID 743084).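 Also: cells stimulated with testosterone during compound exposure; nearly all actives have a fitted effect of over 55% in size.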 Also: potency is read from the fitted curve at half-maximal effect.
Experiment [7] in a line: qHTS assay to identify small molecule that activate the aryl hydrocarbon receptor (AhR) signaling pathway - cell viability counter screen (AID 743086). Also: nearly all actives have a fitted effect of over 45% in size. Also: potency is read from the fitted curve at half-maximal effect. Summed up: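 HepG2-AhR-luc (HG2L7.5c1) cells, 4000/well, were preincubated 5 h at 37C, exposed to compound in qHTS format for 24 hr at 37C, then given CellTiter-Fluor for 30 min; viability was read as fluorescence in the reporter wells.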

In experiment [8] the target is Peroxisome proliferator-activated receptor gamma (Homo sapiens) (UniProt P37231). The experiment can be described thus: qHTS assay to identify small molecule agonists of the peroxisome proliferator-activated receptor gamma (PPARg) signaling pathway (AID 743094; active = well fitted activation curve with a large enough effect in the signal ratio in the repeat runs, not every such curve was filed as active; the % refers to the signal ratio). Summed up:
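GeneBLAzer PPARg UAS-bla HEK293H cells were plated, rested 5 h, then exposed to compounds for 17 h at 37C. Beta-lactamase activity was read by LiveBLAzer B/G FRET substrate fluorescence after 1 h at room temperature.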

Experiment [9] shares this target. Nature of the experiment: qHTS assay to identify small molecule antagonists of the peroxisome proliferator-activated receptor gamma (PPARg) signaling pathway (AID 743191; calls by dose curve; also: series mostly up to about 63 µM; nearly all actives have a fitted effect of over 30% in size). The essentials: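 GeneBLAzer PPARg UAS-bla HEK293H cells carrying a UAS-driven beta-lactamase reporter were plated at 3000 cells/well, preincubated 5 h at 37C, then given compound for 17 h at 37C; LiveBLAzer B/G FRET substrate was read after 1 h at room temperature.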

The nature of experiment [10]: qHTS assay to identify small molecule antagonists of the peroxisome proliferator-activated receptor gamma (PPARg) signaling pathway - cell viability counter screen (AID 743194). Also: nearly all actives have a fitted effect of over 55% in size. Also: potency is read from the fitted curve at half-maximal effect. The essentials:
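PPARg-UAS-bla HEK293H cells were plated, rested 5 h at 37 C, then treated with compounds plus rosiglitazone (50 nM final) for 17 h at 37 C; viability was then read by CellTiter-Glo luminescence after 30 min at room temperature.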

A short description of experiment [11]: qHTS assay for small molecule agonists of the antioxidant response element (ARE) signaling pathway (AID 743202; active = well fitted activation curve with a large enough effect in the signal ratio in the repeat runs, not every such curve was filed as active; the % refers to the signal ratio; also: potency is read from the fitted curve at half-maximal effect). The essentials: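 Compounds delivered in DMSO to ARE-bla HepG2 cells (2,000 cells/well, pre-incubated 5 h) and left 16 h at 37 C. LiveBLAzer B/G FRET substrate then added for 2 h at RT before fluorescence reading.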
Experiment [12] can be described thus: qHTS assay for small molecule activators of the heat shock response signaling pathway - cell viability counter screen (AID 743209). Also: nearly all actives have a fitted effect of over 50% in size. Also: potency is read from the fitted curve at half-maximal effect. Summed up: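 HSE-bla HeLa cells plated overnight, then exposed to Tox21 compounds (23 nL in DMSO) for 5 h at 37 C. After the bla reporter read, CellTiter-Glo was added in the same wells and luminescence read after 30 min at room temperature.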

Experiment [13] can be described thus: qHTS assay to identify small molecule antagonists of the estrogen receptor alpha (ER-alpha) signaling pathway - cell viability counter screen (AID 743074; calls by dose curve;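 also: HEK293 cells carrying ER-alpha-UAS-bla reporter stimulated with 17beta-estradiol; nearly all actives have a fitted effect of over 45% in size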; also: potency is read from the fitted curve at half-maximal effect).
In experiment [14] the target is Estrogen receptor (Homo sapiens) (UniProt P03372). The experiment can be described thus: qHTS assay to identify small molecule agonists of the estrogen receptor alpha (ER-alpha) signaling pathway (AID 743075; calls by dose curve;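 also: HEK293 GripTite cells with ER-alpha and UAS-driven beta-lactamase reporter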).
Experiment [15] is described as follows: qHTS assay to identify small molecule antagonists of the estrogen receptor alpha (ER-alpha) signaling pathway using the BG1 cell line (AID 743080; calls by dose curve;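 also: BG1 cells stimulated with 17beta-estradiol alongside compound; series mostly up to about 70 µM; nearly all actives have a fitted effect of over 25% in size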). Summed up: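 Quantitative HTS on the Tox21 10K library: BG1 cells with endogenous ER-alpha and ERE-luciferase reporter, 17beta-estradiol stimulation, 21.5 h compound exposure, luminescence endpoint with parallel fluorescence cytotoxicity counter-read.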

Experiment [16] deals with Aryl hydrocarbon receptor (Homo sapiens) (UniProt P35869). Nature of the experiment: qHTS assay to identify small molecule that activate the aryl hydrocarbon receptor (AhR) signaling pathway (AID 743085).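 Also: HG2L7.5c1 human HepG2 liver cells with stably integrated DRE-driven firefly reporter; series mostly up to about 70 µM; nearly all actives have a fitted effect of over 15% in size.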 The essentials:
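AhR agonist activity is inferred from enhanced light output of a DRE-controlled firefly luciferase reporter in HepG2 cells, measured with ONE-Glo following 24 h treatment at 37C.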

A short description of experiment [17]: qHTS assay for small molecule agonists of the antioxidant response element (ARE) signaling pathway - cell viability counter screen (AID 743203; calls by dose curve; also: nearly all actives have a fitted effect of over 55% in size; also: potency is read from the fitted curve at half-maximal effect). The essentials: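 ARE-bla HepG2 cells were plated, rested 5 h at 37C/5% CO2, then exposed to compounds in DMSO for 16 h. Viability was read as CellTiter-Glo luminescence after 30 min at room temperature, in the same wells as the ARE screen.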

A short description of experiment [18]: qHTS assay for small molecule activators of the heat shock response signaling pathway (AID 743210; active = well fitted activation curve with a large enough effect in the signal ratio in the repeat runs, with a control signal flat, not every such curve was filed as active; the % refers to the signal ratio;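 also: HeLa cells with beta-lactamase reporter driven by heat shock elements; series mostly up to about 63 µM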). The essentials:
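Reporter gene assay: HeLa cells stably bearing an HSE-bla construct, compound treatment 5 h at 37 C, LiveBLAzer substrate 2.5 h at RT, fluorescence intensity.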

The target of experiment [19] is Estrogen receptor (Homo sapiens) (UniProt P03372). The experiment can be described thus: qHTS assay to identify small molecule antagonists of the estrogen receptor alpha (ER-alpha) signaling pathway (AID 743069; active = well fitted curve in the direction sought with a large enough effect in the signal ratio in the repeat runs, not every such curve was filed as active; the % refers to the signal ratio). Summed up:
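Estradiol-stimulated ER-alpha-UAS-bla HEK293 cells, 18 hr compound exposure at 37C. LiveBLAzer B/G substrate, 2 hr RT, fluorescence read.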

For experiment [20] the target is unchanged. The experiment can be described thus: qHTS assay to identify small molecule agonists of the estrogen receptor alpha (ER-alpha) signaling pathway using the BG1 cell line (AID 743079). Also: nearly all actives have a fitted effect of over 20% in size.

“And” between values parts separate entries of the source, which are not always exact repeats. Equal entries are not always repeated. Results filed as inconclusive are left out. Some compounds were tested as several samples or in several runs, with calls that do not always agree. The source made the active and inactive calls. Unless noted, calls follow the shape of the dose curve; as a rule, active = well fitted curve in the direction sought with a large enough effect in the repeat runs; inconclusive = weak or mixed curves; inactive = no such curve, though single readings can be large; an effect the other way counts as inactive or inconclusive.

Sequence of Aryl hydrocarbon receptor (Homo sapiens) (P35869 whole entry, looked up): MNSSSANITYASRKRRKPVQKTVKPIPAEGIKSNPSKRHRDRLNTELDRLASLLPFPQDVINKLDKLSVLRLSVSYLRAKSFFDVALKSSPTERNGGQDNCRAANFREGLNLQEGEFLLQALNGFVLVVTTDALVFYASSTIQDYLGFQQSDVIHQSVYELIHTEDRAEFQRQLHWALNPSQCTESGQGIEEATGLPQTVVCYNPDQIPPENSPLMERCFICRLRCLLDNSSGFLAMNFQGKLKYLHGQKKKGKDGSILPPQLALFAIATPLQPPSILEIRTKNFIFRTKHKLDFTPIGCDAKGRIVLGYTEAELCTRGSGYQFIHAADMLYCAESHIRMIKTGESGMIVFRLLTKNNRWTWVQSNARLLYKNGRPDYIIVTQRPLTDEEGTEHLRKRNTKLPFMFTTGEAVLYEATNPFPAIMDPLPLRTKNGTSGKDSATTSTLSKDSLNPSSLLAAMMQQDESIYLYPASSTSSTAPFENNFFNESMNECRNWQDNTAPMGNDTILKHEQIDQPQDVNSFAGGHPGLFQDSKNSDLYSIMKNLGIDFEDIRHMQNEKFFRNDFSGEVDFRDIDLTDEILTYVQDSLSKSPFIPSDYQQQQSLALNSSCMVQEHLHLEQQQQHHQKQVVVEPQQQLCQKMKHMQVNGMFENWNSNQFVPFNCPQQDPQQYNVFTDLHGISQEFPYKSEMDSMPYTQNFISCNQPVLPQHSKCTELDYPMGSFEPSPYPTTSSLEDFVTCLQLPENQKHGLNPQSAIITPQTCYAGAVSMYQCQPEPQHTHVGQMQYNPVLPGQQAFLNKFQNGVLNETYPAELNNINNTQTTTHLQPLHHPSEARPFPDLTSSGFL
Sequence of Aromatase (Homo sapiens) (P11511 whole entry, looked up): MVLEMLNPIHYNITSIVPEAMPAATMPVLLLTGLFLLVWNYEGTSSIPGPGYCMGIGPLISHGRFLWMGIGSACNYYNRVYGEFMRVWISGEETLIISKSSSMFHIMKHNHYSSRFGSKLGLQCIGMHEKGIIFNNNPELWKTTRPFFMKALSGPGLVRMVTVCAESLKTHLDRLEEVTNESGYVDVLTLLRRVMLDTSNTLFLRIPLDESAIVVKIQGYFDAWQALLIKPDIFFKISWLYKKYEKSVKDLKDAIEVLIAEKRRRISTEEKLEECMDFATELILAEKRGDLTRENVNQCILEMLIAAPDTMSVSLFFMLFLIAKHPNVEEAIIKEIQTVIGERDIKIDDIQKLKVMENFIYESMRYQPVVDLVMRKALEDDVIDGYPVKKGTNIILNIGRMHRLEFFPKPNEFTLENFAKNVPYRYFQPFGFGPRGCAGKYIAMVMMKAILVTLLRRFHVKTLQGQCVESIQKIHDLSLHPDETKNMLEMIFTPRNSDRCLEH
Sequence of Peroxisome proliferator-activated receptor gamma (Homo sapiens) (P37231 whole entry, looked up): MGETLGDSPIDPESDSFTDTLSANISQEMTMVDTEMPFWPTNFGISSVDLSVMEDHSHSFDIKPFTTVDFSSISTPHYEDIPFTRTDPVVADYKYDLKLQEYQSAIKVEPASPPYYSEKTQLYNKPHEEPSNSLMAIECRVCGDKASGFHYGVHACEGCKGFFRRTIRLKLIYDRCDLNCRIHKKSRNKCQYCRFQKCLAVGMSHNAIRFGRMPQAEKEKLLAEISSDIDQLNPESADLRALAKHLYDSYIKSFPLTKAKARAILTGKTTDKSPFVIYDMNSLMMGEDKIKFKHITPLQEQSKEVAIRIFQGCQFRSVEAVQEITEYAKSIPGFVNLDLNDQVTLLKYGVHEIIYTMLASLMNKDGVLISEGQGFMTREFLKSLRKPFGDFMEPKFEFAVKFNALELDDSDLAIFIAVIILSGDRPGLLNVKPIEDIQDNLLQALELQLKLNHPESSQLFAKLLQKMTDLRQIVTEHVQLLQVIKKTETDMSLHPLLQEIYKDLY
Sequence of Estrogen receptor (Homo sapiens) (P03372 whole entry, looked up): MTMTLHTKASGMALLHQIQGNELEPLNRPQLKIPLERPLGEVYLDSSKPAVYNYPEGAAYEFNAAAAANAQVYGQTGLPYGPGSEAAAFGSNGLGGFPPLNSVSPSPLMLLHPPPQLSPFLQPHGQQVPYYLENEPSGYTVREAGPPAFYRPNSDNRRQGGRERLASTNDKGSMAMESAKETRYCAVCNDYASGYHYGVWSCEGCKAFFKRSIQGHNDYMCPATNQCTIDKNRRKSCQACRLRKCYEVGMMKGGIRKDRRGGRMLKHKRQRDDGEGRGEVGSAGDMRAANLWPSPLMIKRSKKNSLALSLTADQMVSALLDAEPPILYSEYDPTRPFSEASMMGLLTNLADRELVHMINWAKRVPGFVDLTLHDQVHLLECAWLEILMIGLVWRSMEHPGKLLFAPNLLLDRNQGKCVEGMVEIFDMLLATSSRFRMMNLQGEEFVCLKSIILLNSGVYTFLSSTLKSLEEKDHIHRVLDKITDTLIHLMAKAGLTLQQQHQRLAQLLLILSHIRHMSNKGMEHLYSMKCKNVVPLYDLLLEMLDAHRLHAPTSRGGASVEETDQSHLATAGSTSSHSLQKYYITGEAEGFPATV

For the compound `Oc1ccccc1O`, the Potency is 17.4 µM (active) and 15.4 µM (active) in experiment [1]; 43.8 µM (active) and 43.3 µM (active) in experiment [2]; 27.6 µM (active) in [5]; 31 µM (active) in [6]; 30.6 µM (active) in [11]. Also, the outcome in [3] was inactive. For the same compound, the Potency entry in [4], in [7], in [8], in experiment [9], in experiment [10] and in [12] was “inactive” in each case.

`O=c1c(O)c(-c2ccc(O)cc2O)oc2cc(O)cc(O)c12`: the Potency result in experiment [1], in [13], in [14], in experiment [15], in experiment [4] and in [5] was “inactive” each time. Further, the Potency result in [16], in experiment [8], in experiment [10], in experiment [17] and in experiment [12] was “inactive” each time. In addition, the compound was classed as inactive in [3].

With `C=CCn1c(=O)n(CC=C)c(=O)n(CC=C)c1=O`, the Potency result in [1], in experiment [2], in [13], in experiment [4], in [5] and in experiment [6] was “inactive” each time. Also, the Potency entry in experiment [7], in experiment [10], in experiment [11], in experiment [17], in [12] and in experiment [18] was “inactive” throughout. For the same compound, in [3], the call was inactive.

Take `Cc1cc(C(C)(C)C)cc(C)c1CC1=NCCN1`: the Potency result in experiment [1], in [19], in [13], in experiment [14], in [20] and in [15] was “inactive” in each case. Further, the Potency result in experiment [4], in [5], in experiment [6], in [16], in experiment [7] and in experiment [8] was “inactive” in each case. The Potency entry in [9], in experiment [10], in experiment [11], in [17], in [12] and in experiment [18] was “inactive” in each case. Also, the call in experiment [3] was inactive.

For `O=[N+]([O-])c1ccc(O)cc1C(F)(F)F`, the Potency in [1] is 54.5 µM (active); in experiment [2] it was 21.7 µM (active); in [6] it was 68.6 µM (active); in experiment [7], 61.1 µM (active); in experiment [10] it was 38.9 µM (active). The Potency entry in experiment [16], in [8], in [9] and in experiment [12] was “inactive” in each case.

In the case of `CN1CCCCC1CCN1c2ccccc2Sc2ccc(S(C)=O)cc21` (configuration not stated), the Potency entry in experiment [1] was “inactive and 13.3 µM (active)”. The compound was classed as inactive in [3]. For the same compound, the Potency result in experiment [19], in experiment [13], in experiment [14], in experiment [20], in experiment [15] and in experiment [4] was “inactive” in each case. Also, the Potency result in [5], in [6], in experiment [16], in [7], in experiment [8] and in experiment [9] was “inactive” each time. Besides, the Potency result in [10], in experiment [17] and in [12] was “inactive” throughout.

As for `Cc1cc(-n2nc3ccc(Cl)cc3n2)c(O)c(C(C)(C)C)c1`, the Potency result in experiment [1], in [2], in experiment [13], in experiment [4], in [7] and in [10] was “inactive” each time. Besides, the Potency result in experiment [11], in experiment [12] and in experiment [18] was “inactive” throughout. Further, the call in experiment [3] was inactive.

`O=C1CCc2ccc(OCCCCN3CCN(c4cccc(Cl)c4Cl)CC3)cc2N1`: the Potency in experiment [1] was 11.9 µM (active); in [2], 11.9 µM (active); in experiment [13], 23.9 µM (active); in experiment [10], 15 µM (active); in [17] it was 16.8 µM (active); in experiment [12] it was 26.6 µM (active). In addition, the Potency result in [5], in [6], in [16] and in experiment [7] was “inactive” throughout.
